Source: PubChem BioAssay (NCATS)
Records with an inconclusive call do not appear. Unless noted, the call rests on the fitted dose curve; in most records, active means well fitted curve in either direction with a large enough effect (not every such curve was filed as active); inconclusive means small, poorly fitted or top-dose-only effect, or another doubt; inactive means flat fitted curve, though single readings scatter.

Tests used:
[1] = AP1 Signaling Pathway (AID 357); conditions: ME-180 AP-1-bla reporter, EGF-induced, beta-lactamase ratio, 5 h; at 17.2 µM (top of the series) unless noted; further: on the % scale 0 is the no-effect control and ±100 the full control effect
Method in brief: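 AP-1-bla ME-180 cells with beta-lactamase reporter under AP-1 response element, stimulated with EC50 EGF; compounds titrated, 5 hours at 37 degrees Celsius. CCF4 read at 460/530 nm ratio; positive and negative modulators judged by AC50.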

[2] = NFAT Signaling Pathway (AID 444); conditions: Jurkat NFAT-bla M1, carbachol, beta-lactamase ratio, 5 h; at 17.2 µM (top of the series) unless noted;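 further: carbachol stimulus at about its EC50 of 1 µM final; on the % scale 0 is the no-effect control and ±100 the full control effect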
Method in brief: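 Jurkat cells with NFAT-driven β-lactamase reporter and co-expressed M1 receptor, stimulated with carbachol (final 1 uM, ~EC50), compound titration, 5 h at 37 °C. CCF4 loaded 1 h at RT; 460/530 nm ratio gave %activity and AC50.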

[3] = Stat Signaling Pathway (AID 446); conditions: ME-180 (cervical carcinoma) SIE beta-lactamase reporter, IL-6 stimulated, 5 h; at 17.2 µM (top of the series) unless noted;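 further: ME-180 cervical cancer cells given 40 pM IL-6 alongside compound; SIE-controlled beta-lactamase reporter measured as 460/530 nm FRET emission ratio; on the % scale 0 is the no-effect control and ±100 the full control effect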
Method in brief: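 Overnight-plated ME-180 cells bearing a STAT Inducible Element beta-lactamase reporter; 5 h co-exposure to compound and 40 pM IL-6; values normalized to 300 pM IL-6 and 125 nM JAK inhibitor controls.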

[4] = target: Glucocorticoid receptor (Homo sapiens) (UniProt P04150); assay: GR-GFP Redistribution (AID 450;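 active means compounds whose dose series gives a full or clear partial fitted curve of increased nuclear translocation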; further: potency means the concentration at half of the fitted maximal effect)
Sequence of Glucocorticoid receptor (Homo sapiens) (P04150 whole entry, looked up): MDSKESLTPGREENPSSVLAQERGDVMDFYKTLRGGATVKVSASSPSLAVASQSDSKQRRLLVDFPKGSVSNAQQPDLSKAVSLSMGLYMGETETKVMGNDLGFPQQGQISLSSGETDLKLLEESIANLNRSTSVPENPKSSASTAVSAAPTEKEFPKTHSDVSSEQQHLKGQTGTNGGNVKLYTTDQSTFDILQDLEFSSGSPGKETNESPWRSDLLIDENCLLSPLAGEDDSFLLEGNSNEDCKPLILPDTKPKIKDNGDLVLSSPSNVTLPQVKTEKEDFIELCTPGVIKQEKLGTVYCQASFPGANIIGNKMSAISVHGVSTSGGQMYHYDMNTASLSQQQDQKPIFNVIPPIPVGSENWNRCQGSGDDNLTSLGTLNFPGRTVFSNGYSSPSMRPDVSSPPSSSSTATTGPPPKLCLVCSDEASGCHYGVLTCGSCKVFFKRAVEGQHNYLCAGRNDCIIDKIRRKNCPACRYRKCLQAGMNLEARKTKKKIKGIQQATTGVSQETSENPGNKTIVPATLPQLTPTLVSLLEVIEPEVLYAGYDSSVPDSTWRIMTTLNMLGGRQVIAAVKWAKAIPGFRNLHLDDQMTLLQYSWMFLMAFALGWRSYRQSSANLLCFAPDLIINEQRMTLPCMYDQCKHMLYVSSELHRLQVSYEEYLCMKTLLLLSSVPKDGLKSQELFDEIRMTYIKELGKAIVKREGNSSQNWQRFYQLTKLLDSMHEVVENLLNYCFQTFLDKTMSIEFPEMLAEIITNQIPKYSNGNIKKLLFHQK

Cc1onc(-c2ccccc2Cl)c1C(=O)N1CCN(c2nc3ccccc3s2)CC1
inactive: activity change, negative = inhibition [1] -24.2% | activity change, negative = inhibition [2] -4.08% | activity, negative = inhibition [3] -3.09% | Potency [4] > 20.6 µM

CC(C(=O)N1CCCCC1)N1C(=O)c2ccccc2C1=O (stereo not given)
inactive: activity change, negative = inhibition [1] 0.952% | activity change, negative = inhibition [2] 8.42% | activity, negative = inhibition [3] 3.42% | Potency [4] > 20.6 µM

c1ccc(OCc2nn3c(-c4ccco4)nnc3s2)cc1
inactive: activity change, negative = inhibition [1] 27.2% | activity change, negative = inhibition [2] 1.21% | activity, negative = inhibition [3] -4.83% | Potency [4] > 20.6 µM

CC1C[C@@]2(NC(=O)NC2=O)C(C)CN1C (stereo not given in full)
inactive: activity change, negative = inhibition [1] 5.36% | activity change, negative = inhibition [2] -4.32% | activity, negative = inhibition [3] 5.03% | Potency [4] > 20.6 µM

c1ccc2c(c1)[nH]c1c(N3CCSCC3)ncnc12
inactive: activity change, negative = inhibition [1] -11.4% | activity change, negative = inhibition [2] -20.2% | activity, negative = inhibition [3] -18.7% | Potency [4] > 20.6 µM

NC(=O)CSc1c[nH]c2ccccc12
inactive: activity change, negative = inhibition [1] 2.78% | activity change, negative = inhibition [2] 0.963% | activity, negative = inhibition [3] -0.854% | Potency [4] > 20.6 µM

Cn1c(NCc2ccccc2)nc2c1c(=O)n(Cc1ccccc1)c(=O)n2C
inactive: activity change, negative = inhibition [1] -27.4% | activity change, negative = inhibition [2] -0.651% | activity, negative = inhibition [3] -21.1% | Potency [4] > 20.6 µM

CC1CN(C2CCN(S(=O)(=O)Cc3ccccc3)CC2)CC(C)O1 (stereo not given)
inactive: activity change, negative = inhibition [1] 3.47% | activity change, negative = inhibition [2] -2.24% | activity, negative = inhibition [3] 5.06% | Potency [4] > 20.6 µM

CCCCNC(=O)c1cc2n(n1)C(C(F)(F)F)CC(c1ccccc1)N2 (stereo not given)
inactive: activity change, negative = inhibition [1] -14.9% | activity change, negative = inhibition [2] 11.1% | activity, negative = inhibition [3] -0.224% | Potency [4] > 20.6 µM

CC(=O)Nc1ccc(OC(=O)CC2SC(=O)NC2=O)cc1 (stereo not given)
inactive: activity change, negative = inhibition [1] 6.63% | activity change, negative = inhibition [2] 11.3% | activity, negative = inhibition [3] 5.85% | Potency [4] > 20.6 µM

CN1CCN(CCCCC(=O)c2ccccc2)CC1
inactive: activity change, negative = inhibition [1] 16.6% | activity change, negative = inhibition [2] -15.1% | activity, negative = inhibition [3] 9.37% | Potency [4] > 20.6 µM

C=CCn1c(=S)[nH]c2ccccc2c1=O
inactive: activity change, negative = inhibition [1] -3% | activity change, negative = inhibition [2] 10.1% | activity, negative = inhibition [3] 4.87% | Potency [4] > 20.6 µM

c1cncc(-c2nnc3sc(C4CCCCC4)nn23)c1
inactive: activity change, negative = inhibition [1] -18.8% | activity change, negative = inhibition [2] -20% | activity, negative = inhibition [3] -1.41% | Potency [4] > 20.6 µM

CN1CCN(Cc2c(O)c(Cl)cc3c(-c4ccccc4)cc(=O)oc23)CC1
inactive: activity change, negative = inhibition [1] -17.1% | activity change, negative = inhibition [2] -1.47% | activity, negative = inhibition [3] -7.42% | Potency [4] > 20.6 µM

Cc1ccc2[nH]c3c(c2c1)CN(C(=O)CN1CCN(c2ccccn2)CC1)CC3
inactive: activity change, negative = inhibition [1] -13.5% | activity change, negative = inhibition [2] 22.4% | activity, negative = inhibition [3] -12.2% | Potency [4] > 20.6 µM

CC(=O)C1(C)OC(N)=C(C#N)C(c2ccccc2)C1(C#N)C#N (stereo not given)
inactive: activity change, negative = inhibition [1] 13.9% | activity change, negative = inhibition [2] -28.6% | activity, negative = inhibition [3] -4.54% | Potency [4] > 20.6 µM

CCOC(=O)c1c(CN2CCN(C)CC2)n(C)c2cc(Br)c(OC)cc12
inactive: activity change, negative = inhibition [1] 5.82% | activity change, negative = inhibition [2] 20.5% | activity, negative = inhibition [3] -13% | Potency [4] > 20.6 µM

CCOc1ccc(-c2nnc3sc(-c4c(OC)cccc4OC)nn23)cc1
inactive: activity change, negative = inhibition [1] 3.89% | activity change, negative = inhibition [2] -3.46% | activity, negative = inhibition [3] 8.95% | Potency [4] > 20.6 µM

COc1ccc(-c2cc(-c3ccccc3)n3ncnc3n2)cc1
inactive: activity change, negative = inhibition [1] -5.02% | activity change, negative = inhibition [2] -9.06% | activity, negative = inhibition [3] 1.12% | Potency [4] > 20.6 µM

Cc1cc(C)n(CC2CC(=O)N(c3cc(Cl)cc(Cl)c3)C2=O)n1 (stereo not given)
inactive: activity change, negative = inhibition [1] -15.1% | activity change, negative = inhibition [2] -7.21% | activity, negative = inhibition [3] 2.96% | Potency [4] > 20.6 µM

CCOC(=O)CC(=O)CSc1nc(N)c(C#N)c(-c2ccc(F)cc2)c1C#N
inactive: activity change, negative = inhibition [1] -26.2% | activity change, negative = inhibition [2] 7.66% | activity, negative = inhibition [3] -17.8% | Potency [4] > 20.6 µM

O=C(NCc1ccccn1)c1ccc(=O)oc1
inactive: activity change, negative = inhibition [1] 5.8% | activity change, negative = inhibition [2] -2.94% | activity, negative = inhibition [3] 8.81% | Potency [4] > 20.6 µM

CCOc1nc(SC(C(C)=O)C(=O)Nc2ccccc2)nc(N(C)C)n1 (stereo not given)
inactive: activity change, negative = inhibition [1] -3.25% | activity change, negative = inhibition [2] 19.9% | activity, negative = inhibition [3] 72.5% | Potency [4] > 20.6 µM

Cc1cc(C)n(Cc2cc(C)c(Cn3nc(C)cc3C)cc2C)n1
inactive: activity change, negative = inhibition [1] 14.4% | activity change, negative = inhibition [2] -3.13% | activity, negative = inhibition [3] -5.55% | Potency [4] > 20.6 µM

COc1ccc2c(c1)C1(C)CC(C)(C)N2C(=O)N1c1ccccc1 (stereo not given)
inactive: activity change, negative = inhibition [1] -24.6% | activity change, negative = inhibition [2] 24.8% | activity, negative = inhibition [3] -17.2% | Potency [4] > 20.6 µM
